Out of some 290,000 compounds screened, about 570 (0.2%) were called active. About 1% were inconclusive and are not listed. This is one part of a sample in which actives are shown more often than they occur. Cut-off read from the data, not from the text of the source: active = inhibition mostly above about 51% (no sharp cut-off); inconclusive = no clear call, values can overlap the other calls; inactive = mostly below about 53%.

The values that follow come from PubChem BioAssay AID2073 (Sanford-Burnham Center for Chemical Genomics, 2009).

For this assay, the target named is Voltage-dependent N-type calcium channel subunit alpha-1B (Homo sapiens) (UniProt Q00975). Description: inhibitors of Mint1-CaV2.2 protein interaction, biochemical, HTRF (AID 2073). The conditions noted are these: at 20 µM, stronger effect = higher value. (In general: Time-resolved FRET reads energy transfer from a long-lived donor to a nearby acceptor.)
Chain of Voltage-dependent N-type calcium channel subunit alpha-1B (Homo sapiens) (Q00975 whole entry, looked up): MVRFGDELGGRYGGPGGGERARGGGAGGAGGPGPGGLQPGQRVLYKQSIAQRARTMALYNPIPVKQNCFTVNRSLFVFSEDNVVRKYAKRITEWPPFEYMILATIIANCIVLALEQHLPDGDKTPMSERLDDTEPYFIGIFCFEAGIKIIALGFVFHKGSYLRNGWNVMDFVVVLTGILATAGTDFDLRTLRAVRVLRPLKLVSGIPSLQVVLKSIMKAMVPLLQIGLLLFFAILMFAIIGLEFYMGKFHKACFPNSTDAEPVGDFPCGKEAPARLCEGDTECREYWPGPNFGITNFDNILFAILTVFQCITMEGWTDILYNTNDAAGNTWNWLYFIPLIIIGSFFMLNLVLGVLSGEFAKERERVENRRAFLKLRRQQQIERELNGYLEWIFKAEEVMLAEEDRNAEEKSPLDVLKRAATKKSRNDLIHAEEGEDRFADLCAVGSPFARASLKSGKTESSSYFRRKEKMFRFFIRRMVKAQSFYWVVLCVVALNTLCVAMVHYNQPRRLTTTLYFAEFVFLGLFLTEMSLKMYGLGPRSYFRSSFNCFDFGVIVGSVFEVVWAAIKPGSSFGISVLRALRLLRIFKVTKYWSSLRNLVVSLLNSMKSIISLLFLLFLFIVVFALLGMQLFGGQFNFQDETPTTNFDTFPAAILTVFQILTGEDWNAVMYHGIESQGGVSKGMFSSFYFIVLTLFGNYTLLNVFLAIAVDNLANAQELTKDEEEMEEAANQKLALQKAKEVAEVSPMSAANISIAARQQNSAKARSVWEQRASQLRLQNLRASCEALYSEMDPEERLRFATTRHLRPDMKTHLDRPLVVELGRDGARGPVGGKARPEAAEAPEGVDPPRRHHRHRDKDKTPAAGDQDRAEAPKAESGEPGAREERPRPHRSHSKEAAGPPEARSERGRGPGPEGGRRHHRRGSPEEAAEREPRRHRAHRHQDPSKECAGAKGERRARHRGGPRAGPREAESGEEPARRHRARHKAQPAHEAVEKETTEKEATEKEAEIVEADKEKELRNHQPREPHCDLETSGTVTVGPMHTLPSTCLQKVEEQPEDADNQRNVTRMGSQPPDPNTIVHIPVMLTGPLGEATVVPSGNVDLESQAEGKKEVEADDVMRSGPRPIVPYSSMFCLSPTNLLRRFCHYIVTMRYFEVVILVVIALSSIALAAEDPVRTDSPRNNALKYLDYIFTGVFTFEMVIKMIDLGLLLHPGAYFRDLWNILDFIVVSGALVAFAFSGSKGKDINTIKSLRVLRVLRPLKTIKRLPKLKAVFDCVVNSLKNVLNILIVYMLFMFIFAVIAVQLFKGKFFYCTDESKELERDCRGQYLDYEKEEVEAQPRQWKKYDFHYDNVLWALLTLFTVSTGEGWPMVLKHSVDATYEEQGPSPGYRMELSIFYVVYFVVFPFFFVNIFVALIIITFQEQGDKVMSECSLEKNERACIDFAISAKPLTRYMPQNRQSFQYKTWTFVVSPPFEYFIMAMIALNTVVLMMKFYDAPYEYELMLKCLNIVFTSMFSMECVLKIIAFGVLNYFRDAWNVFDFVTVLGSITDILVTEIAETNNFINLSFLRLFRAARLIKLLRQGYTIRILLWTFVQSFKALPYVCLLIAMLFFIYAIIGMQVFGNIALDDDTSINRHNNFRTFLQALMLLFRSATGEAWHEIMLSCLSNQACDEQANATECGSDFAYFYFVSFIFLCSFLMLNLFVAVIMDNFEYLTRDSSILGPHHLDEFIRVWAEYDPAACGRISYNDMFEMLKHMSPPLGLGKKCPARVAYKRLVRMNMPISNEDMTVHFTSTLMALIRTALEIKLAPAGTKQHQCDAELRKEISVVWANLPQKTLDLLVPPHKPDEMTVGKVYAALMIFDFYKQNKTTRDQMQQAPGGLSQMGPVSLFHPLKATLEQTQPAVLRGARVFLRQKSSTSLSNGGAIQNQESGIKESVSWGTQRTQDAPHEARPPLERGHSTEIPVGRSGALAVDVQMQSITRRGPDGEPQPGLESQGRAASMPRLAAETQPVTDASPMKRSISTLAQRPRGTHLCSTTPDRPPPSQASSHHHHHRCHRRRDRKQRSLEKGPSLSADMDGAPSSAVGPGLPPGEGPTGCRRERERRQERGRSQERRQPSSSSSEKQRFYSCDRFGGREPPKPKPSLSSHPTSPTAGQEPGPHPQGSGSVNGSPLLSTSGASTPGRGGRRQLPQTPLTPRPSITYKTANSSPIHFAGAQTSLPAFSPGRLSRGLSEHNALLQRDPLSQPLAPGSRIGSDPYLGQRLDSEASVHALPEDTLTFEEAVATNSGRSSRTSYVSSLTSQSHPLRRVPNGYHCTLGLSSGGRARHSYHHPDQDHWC
[1] abbreviates: measured here: average of repeat tests.

As usually defined, the inhibition is the drop in the measured response relative to a control, in per cent. As to `CC(C)Cn1c(N)c(C(=O)COC(=O)c2cc(-c3ccco3)nc3ccccc23)c(=O)n(C)c1=O`, the inhibition was 19.7% (inactive).

On to `O=C(NNc1nc(-c2ccc(F)cc2)cs1)c1ccccc1`, for which the inhibition is 71.1% (active).

`CCN(CC)c1nc2c3c(nc4c(c3c1C#N)CC(=O)N4c1ccc(Cl)cc1)NC(C)=N2`: the inhibition is 15.5% (inactive).

Take `CN(Cc1c(C(=O)N2CCCCCCC2)nc2ccc(Cl)cn12)C1CCOC1` (configuration not stated): the inhibition is -10% (inactive).

For `Cc1cc2ccccn2c1C(=O)c1ccc(NN)c([N+](=O)[O-])c1`, the inhibition was 9.5% (inactive).

With `CN(C)c1nc(=NCc2ccco2)ss1`, the inhibition was 67.8% (active).

As for `CCOC(=O)c1c(N2C(=O)C3CC(C)=C(C)CC3C2=O)sc(C)c1C` (configuration not stated), the inhibition is -2.7% (inactive).

Regarding `O=C(CN1C(=O)C2C3C=CC(C4CC34)C2C1=O)Oc1ccccc1` (configuration not stated), the inhibition was -1.6% (inactive).

Consider `CN(C)C(=O)c1ccc(NC(=O)COc2ccc([N+](=O)[O-])cc2)cc1`, for which the inhibition is 5.1% (inactive).

On to `CCOC(=O)c1c(O)cc(C)cc1Nc1ccccc1`, for which the inhibition is 14.3% (inactive).

Turning to `Nc1nc(N)c(N=Nc2ccc(S(N)(=O)=O)cc2)c(=O)[nH]1`, the inhibition is 13.6% (inactive).

For `COc1cc(C2CC(=O)N3CN(c4ccccc4C)CSC3=C2C#N)cc(OC)c1OC` (configuration not stated), the inhibition is 90.6% (inactive). In addition, the inhibition under setting [1] was 32.6%.

For `CN1CCN(c2c(F)cc3c(=O)c(C(=O)O)cn4c3c2OCN4C)CC1`, the inhibition is 33.2% (inactive).

In the case of `COC(c1ccccc1)c1nnc(CCC(=O)NCc2ccc3ncccc3c2)o1` (configuration not stated), the inhibition is 50% (active).

Regarding `CC(C)C(=O)N1CCN(c2ccc(NC(=O)c3cccs3)cc2Cl)CC1`, the inhibition was 0.8% (inactive).

Take `Fc1cccc(Cl)c1CNn1cn[nH]c1=S`: the inhibition is -3% (inactive).

Consider `FC(F)(F)Oc1ccc(NC(=S)NCCCN2CCOCC2)cc1`, for which the inhibition was -16.9% (inactive).

As for `COc1ccccc1CNC(=O)/C=C/c1ccc(Br)o1`, the inhibition is 79.5% (active).

As for `CCn1cc(-c2ccnc3cc(C(=O)O)nn23)c(C)n1`, the inhibition is 39.6% (inactive).

For `Cc1nn(C)c(C)c1CS(=O)(=O)c1ccccc1`, the inhibition is -4% (inactive).

For `CNC(=S)NNC(=O)c1c(C)nc2cc(C)ccn12`, the inhibition was 0.7% (inactive).

For `C[C@H]1[C@H](C)CC[C@]2(C(=O)O)CC[C@]3(C)C(=CC[C@@H]4[C@@]5(C)CC[C@H](O)C(C)(C)[C@@H]5CC[C@]43C)[C@H]12`, the inhibition was 41.1% (inactive).

Consider `O=c1oc2c(CN3CCCCCC3)c(O)ccc2cc1-c1nc2ccccc2[nH]1`, for which the inhibition is 65.1% (active).

On to `CCc1c(C(C)S(=O)(=O)c2ccccc2)[nH]c(=O)n1CC` (configuration not stated), for which the inhibition is -7.8% (inactive).

On to `O=C1N/C(=C/c2ccc(N3CCOCC3)o2)C(=O)N1c1cccc(Cl)c1`, for which the inhibition was 58.7% (active).

Consider `C#CCOCCOCCOCCNc1nc(N2CCN(C(=O)C(Cc3ccc(O)cc3)n3cc(C(N)CC(C)C)nn3)CC2)nc(N2CCN(C(=O)C(Cc3cc4ccccc4[nH]3)n3cc(C(N)Cc4ccc(O)cc4)nn3)CC2)n1` (configuration not stated), for which the inhibition was 14.6% (inactive).

As to `COC(=O)c1c(NC(=O)COC(=O)c2ccccc2O)sc2c1CCCCC2`, the inhibition was -3% (inactive).

With `Cc1ccc(C(C)C)c(OCc2ccc(C(=O)N/N=C/c3ccc(O)c(O)c3)cc2)c1`, the inhibition was 20.5% (inactive).

As to `COc1ccc(-c2nn(-c3ccccc3)cc2/C=C(/C#N)C(N)=O)cc1[N+](=O)[O-]`, the inhibition was 54.4% (active).

`COc1cccc(C(=O)Nc2ccc3c(c2)C(=O)NC3=O)c1`: the inhibition was 11.6% (inactive).

In the case of `Cc1ccc(N=CC=C2OC(C)(C)C(C)(C)O2)cc1`, the inhibition is 1.3% (inactive).

Take `O=C1CC(c2ccco2)Cc2nc(Nc3ccc(F)cc3)ncc21` (configuration not stated): the inhibition is 6.4% (inactive).

Regarding `Cc1ccc(NC(=O)Cn2nnc(C(=O)NCc3ccc4c(c3)OCO4)c2N)cc1`, the inhibition is 9.7% (inactive).

Consider `O=C(NCc1nnc2c(C(F)(F)F)cc(Cl)cn12)c1ccc2c(c1)OCO2`, for which the inhibition was 9% (inactive).

Regarding `Cc1c(-c2ccnc3cc(C(=O)O)nn23)cnn1C`, the inhibition was 49.5% (inactive).

Take `COc1ccccc1N1CCN(C(=O)C2CCN(C(=O)c3cccc(Cl)c3)CC2)CC1`: the inhibition was 6.4% (inactive).

With `COc1ccc2cc(C(c3nnnn3C(C)(C)C)N3CCc4ccccc4C3)c(=O)[nH]c2c1` (configuration not stated), the inhibition is 33% (inactive).

Regarding `COCCn1c(C)cc(C(=O)COc2cccnc2[N+](=O)[O-])c1C`, the inhibition is -4% (inactive).

In the case of `N#CC1(C#N)[C@@H](C(=O)C23CC4CC(CC(C4)C2)C3)C12CCOCC2`, the inhibition was 0% (inactive).

In the case of `Cc1nn(CC(=O)N2CCC(N3CCCCC3)CC2)c(=O)c2c1sc1ccccc12`, the inhibition is 16.1% (inactive).

`CC(=O)c1ccc(NC(=O)c2cc3nc4c(c(C(F)(F)F)n3n2)CCCC4)cc1`: the inhibition is 33.2% (inactive).

For `CCCc1ccc(-c2cc(C(=O)N/N=C/c3ccc([N+](=O)[O-])o3)c3ccccc3n2)cc1`, the inhibition was 27.9% (inactive).

For `O=C(NNc1ccccc1)Nc1ccccc1F`, the inhibition was -15.6% (inactive).

Take `CCn1cc(CN2CCCC(C(=O)c3ccc(-c4ccccc4)c(F)c3)C2)cn1` (configuration not stated): the inhibition was 6.5% (inactive).

On to `O=C(OCc1cc(=O)n2c(n1)sc1ccccc12)c1ccc(O)cc1O`, for which the inhibition was 60.2% (active).

Consider `Cc1cc(Br)ccc1OCCN1CCCC1`, for which the inhibition is 1.2% (inactive).

With `O=[N+]([O-])c1ccc(N/N=C/c2sc(N3CCOCC3)nc2-c2ccccc2)c(S(=O)(=O)Nc2ccc(Cl)cc2)c1`, the inhibition was 67.1% (active).

Take `Cc1cc(C)cc(NC(=S)Nc2cccc3cnccc23)c1`: the inhibition was 16.7% (inactive).

As for `COc1cccc2nc3cc(C)c(C)cc3nc12`, the inhibition was 23.4% (inactive).

`O=C(N/N=C\C=C\c1ccco1)c1cc(-c2ccc3ccccc3c2)n[nH]1`: the inhibition was 80.2% (inactive). For the same molecule, the inhibition under setting [1] was 9.6%.

In the case of `OCCNc1nc(-c2ccccc2)c2cc(Cl)ccc2n1`, the inhibition is 15.1% (inactive).

Take `Cc1nc(C(C)N(C)Cc2nc(Cc3ccccc3F)no2)c(C)s1` (configuration not stated): the inhibition is -15.7% (inactive).

Consider `O=C(O)c1cccc(-c2ccc(/C=c3/sc4nc5ccccc5n4c3=O)o2)c1`, for which the inhibition is 26.7% (inactive).

Take `Cc1ccc(N=Cc2nc(-c3ccc(C)cc3)oc2O)cc1`: the inhibition is 17.5% (inactive).

As to `CCc1ccc2[nH]c(C(=O)Nc3ccc(Br)c(C)n3)cc2c1`, the inhibition was 5.3% (inactive).

For `Cn1c(=O)c2c(n3cnnc13)-c1ccccc1CC21CCCC1`, the inhibition was 3.5% (inactive).

As for `Cc1ccc(NC(=O)Cn2sc3nc(C)cc(C)c3c2=O)c(Cl)c1`, the inhibition is 70.3% (active).

For `CC1(C)CC(=O)C=C(NNC(=O)C2CCCCC2)C1`, the inhibition was 1.6% (inactive).

In the case of `COc1nc2ccccc2nc1OC`, the inhibition was -4.1% (inactive).

On to `C[C@H]1c2cccc(O)c2C(O)=C2C(=O)[C@]3(O)C(O)=C(C(N)=O)C(=O)[C@@H](N(C)C)[C@@H]3[C@@H](O)[C@@H]21`, for which the inhibition is 13.4% (inactive).

For the molecule `C[C@H]1[C@H](C)CC[C@]2(C)CC[C@]3(C)C(=CC[C@@H]4[C@@]5(C)CC[C@@H](O)[C@](C)(C(=O)O)[C@@H]5CC[C@]43C)[C@H]12`, the inhibition is 77% (active).

With `CCOc1ccccc1-n1c(SCC(N)=O)nnc1-c1ccccc1`, the inhibition is -2.1% (inactive).

Regarding `Cc1nc(C)c(C(=O)Nc2ncc([N+](=O)[O-])s2)o1`, the inhibition was 33.7% (inactive).

Consider `CCOc1ccc2nc(NS(=O)(=O)c3ccc(NC(C)=O)cc3)sc2c1`, for which the inhibition was -0.1% (inactive).

Take `Fc1cccc(Cl)c1CNc1ccc(N2CCCC2)cc1`: the inhibition is 54% (active).

For the molecule `O=c1oc2c(O)c(O)cc3c(=O)oc4c(O)c(O)cc1c4c23`, the inhibition is 9.6% (inactive).

Take `N#CC1=C2SCN(Cc3ccco3)CN2C(=O)CC1c1ccccc1F` (configuration not stated): the inhibition was 84.1% (inactive). Besides, under setting [1], the inhibition stood at 33.2%.

Take `O=C(O)CCCCCCCC(=O)O`: the inhibition is 0.9% (inactive).

Consider `CCOC(=O)C1=C(Cc2ccc(F)cc2)C(=O)c2ccccc2C1=O`, for which the inhibition is 76% (inactive). For the same molecule, the inhibition under setting [1] was 27.8%.

In the case of `CC(C)C(C(=O)O)N1C(=O)/C(=C/C=C/c2ccco2)SC1=S` (configuration not stated), the inhibition is 49.5% (inactive).

Take `CSc1nc(N2CCN(c3ccccc3)CC2)cc(N2CCN(c3ccccc3)CC2)n1`: the inhibition is 18.7% (inactive).

Regarding `CCC(C(=O)NC1CC1)n1nc(C)c2c(C)n(-c3ccc(C)cc3)nc2c1=O` (configuration not stated), the inhibition was 9.6% (inactive).

For `Cc1ccc(S(=O)(=O)N2CCN(S(=O)(=O)c3ccccc3)C2)cc1`, the inhibition is -0.6% (inactive).

With `CC(NC(=O)c1cc(Br)ccc1Br)c1ccccc1` (configuration not stated), the inhibition is 15.9% (inactive).

Turning to `CN(Cc1ccccc1F)C(=O)c1ccccc1Sc1ccccc1C#N`, the inhibition was -14.5% (inactive).

Consider `Clc1ccc(N=c2ssnc2Cl)cc1`, for which the inhibition was -17.4% (inactive).

With `CCNC(=O)COC(=O)c1ccc(-n2nc(C)cc2C)cc1`, the inhibition was 5.8% (inactive).

For `COc1ccc(CN2C(=O)Cc3c2nc(N)c2c(N)nc(N4CCCCC4)c(C#N)c32)cc1`, the inhibition is 24.2% (inactive).

For the molecule `O=C(c1ccccc1)c1ccc2nc(-c3ccco3)c(-c3ccco3)nc2c1`, the inhibition is 76.5% (active).

With `COC(=O)Cn1c(C)nc2c(sc3nc(C)cc(C)c32)c1=O`, the inhibition was 7.1% (inactive).

As to `COc1cc(OC)cc(-c2nnc(Nc3nc4c(F)cccc4s3)o2)c1`, the inhibition is 56.7% (active).

Take `O=C(CCCn1c(=S)[nH]c2ccccc2c1=O)NC1CCCC1`: the inhibition was -32.5% (inactive).

Turning to `Cc1ccc(NC(=O)c2cc(N3C(=O)C=CC3=O)ccc2Cl)cc1C`, the inhibition is 59.1% (active).

In the case of `NC(=S)n1[nH]c(-c2ccc([N+](=O)[O-])cc2)c(N=Nc2ccccc2[N+](=O)[O-])c1=O`, the inhibition was 69.4% (inactive). For the same molecule, the inhibition under setting [1] came to 20.6%.

For `COc1ccc(Nc2c(-c3ccc(OC)cc3)nc3cnccn23)cc1`, the inhibition is -9.1% (inactive).

On to `CCOC(=O)c1cnn(-c2cc(C)cc(C)c2)c1N`, for which the inhibition was 3.5% (inactive).

For the molecule `CN1CCN(S(=O)(=O)c2cccc(C(=O)Oc3ccccc3Cl)c2)CC1`, the inhibition is 14.6% (inactive).
